This is a sample that favours compounds with a hit; in the whole collection about 12% have one here.
TDP1 inh = blocks human tyrosyl-DNA phosphodiesterase 1; 0.28% of 350,000 active; recombinant TDP1, AlphaScreen DNA substrate cleavage; Q9NUW8; Potency, µM (series often up to 130 µM), hits mostly inhibitors; also: nearly all actives have a fitted effect of over 40% in size
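Tdp1 1 nM final; 15 min RT w/ cpd; substrate 15 nM, 5 min; beads 10 ug/ml, 10 min; AlphaScreen read. Neg ctrl: no enzyme.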
Sfp PPTase inh = blocks B. subtilis Sfp PPTase activity | AID 1490 | 3.5% of 310,000 active | Potency, µM, hits mostly inhibitors | Q9F4F7 | Biochemical Sfp PPTase activity, qHTS;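 also: the enzyme is Sfp with the accession as filed and its product quenches rhodamine fluorescence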
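Reaction rates are the 30-min fluorescence difference (ex 525, em 598 nm) in wells containing 15 nM Sfp, 5 uM rhodamine-CoA and 12.5 uM BHQ-2-YbbR at pH 7.6 with 10 mM MgCl2.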
G9a inh = inhibitors of human histone lysine methyltransferase G9a. Potency, µM (titrated, usually from 102 µM), hits mostly inhibitors. Q96KQ7. G9a H3K9 monomethylation, AlphaScreen, 2 h. 8.8% of 350,000 active; also: nearly all actives have a fitted effect of over 75% in size
Target sequence (Q96KQ7 913-1193 limits assumed): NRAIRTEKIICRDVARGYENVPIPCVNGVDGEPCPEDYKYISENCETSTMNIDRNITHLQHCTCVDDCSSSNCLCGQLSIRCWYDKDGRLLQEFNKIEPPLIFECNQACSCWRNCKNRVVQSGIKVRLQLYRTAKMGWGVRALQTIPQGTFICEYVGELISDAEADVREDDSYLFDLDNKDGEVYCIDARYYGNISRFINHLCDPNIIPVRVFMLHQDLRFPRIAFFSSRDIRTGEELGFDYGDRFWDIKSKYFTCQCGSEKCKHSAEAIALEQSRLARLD
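Using a bead-based AlphaScreen, monomethylated H3K9 product from 2 h room-temperature reactions (G9a 20 nM, peptide 500 nM, SAM 20 uM) was detected with 0.5 ug/mL rabbit anti-H3K9me1 antibody.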
BAZ2B block = BAZ2B (human) inhibition; Potency, µM (series often up to 114 µM), actives largely listed as inhibitors; AID 504333; 4.4% of 360,000 active; AlphaScreen BAZ2B-H3K14Ac peptide displacement; also: nearly all actives have a fitted effect of over 60% in size
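Protein-peptide AlphaScreen: BAZ2B 50 nM, b-H3K14Ac 50 nM, 1x PBS pH 7.4 + 0.01% Tween-20. Preincubation 30 min RT; cpd 30 min RT (top 110 uM); beads 20 min RT, light-protected.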
HP1b chromo inh = HP1-beta chromodomain-methylated histone interaction inhibition | P83916 | AlphaScreen HP1-beta / biotin-H3K9me3 peptide binding | Potency, µM (top dose mostly 114 µM), actives largely listed as inhibitors | 0.56% of 390,000 active; also: nearly all actives have a fitted effect of over 70% in size
Target sequence (P83916 whole entry, looked up): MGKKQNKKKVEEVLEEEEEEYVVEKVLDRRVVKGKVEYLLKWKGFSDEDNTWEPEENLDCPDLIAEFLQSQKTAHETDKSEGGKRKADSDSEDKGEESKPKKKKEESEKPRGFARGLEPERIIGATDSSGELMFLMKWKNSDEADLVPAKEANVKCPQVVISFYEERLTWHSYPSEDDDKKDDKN
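Compound inhibition of the preformed complex between 50 nM HP1-beta and 50 nM biotinylated H3K9me3 peptide was read by AlphaScreen. Buffer was PBS pH 7.4 with 0.01% Tween-20. Incubations ran 30 min at room temperature, with 10 ug/mL donor/acceptor beads.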
JMJD2A Tudor = blocks the human JMJD2A Tudor domain. O75164. AlphaScreen JMJD2A-Tudor / H3K4me3 peptide binding. Potency, µM (series often up to 114 µM), most hits filed as inhibitors. 4.4% of 390,000 active; also: nearly all actives have a fitted effect of over 50% in size
A number is an active result; n = inactive; u = inconclusive; x = no result given; [ ] = dose if it differs, or a comment. Calls follow the shape of the dose curve; as a rule, active = well fitted curve in the direction sought with a large enough effect; inconclusive = small, poorly fitted or top-dose-only effect, or another doubt; inactive = no such curve, though single readings can be large; an effect the other way counts as inactive or inconclusive.

SMILES	TDP1 inh	Sfp PPTase inh	G9a inh	BAZ2B block	HP1b chromo inh	JMJD2A Tudor
COc1ccc(C(=O)CSc2nnc(COc3ccc(C#N)cc3)n2-c2ccccc2)cc1	n	n	n	n	n	n
COc1ccccc1C(=O)Nc1nnc2n1CCS2	n	x	11.2µM	n	n	u
O=C(/C=C/c1ccc(F)cc1)NCCc1ccc2c(c1)OCCO2	n	n	89µM	n	n	n
CCc1ccc(/C=C2/C(=O)N(C)C(=S)N2CC(=O)OC)s1	n	n	35.5µM	n	n	n
C/C(=N\Nc1ccc(Cl)c(C(=O)O)c1)c1cccc2ccccc12	n	n	10µM	u	79µM	56µM
CCCc1ccc(C2C3=C(CC(C)(C)CC3=O)NC3=C2C(=O)c2ccccc23)cc1 (centres undefined)	n	n	35µM	25µM	n	u
CCOC(=O)C1=C(C)NC(=S)NC1c1cccc(O)c1 (centres undefined)	n	n	x	x	x	x
CCCc1[nH][nH]c(=O)c1C(c1cccc(Cl)c1)C(C#N)C#N (centres undefined)	n	n	79.4µM	u	n	n
COc1cccc(-c2nnc(SCC(N)=O)n2-c2ccc(Cl)cc2)c1	n	n	28µM	n	n	n
COc1cc(C(C)=O)ccc1OCCCN1CCC(Cc2ccccc2)CC1	n	n	35.5µM	56.2µM	u	u
COc1ccc(C(=O)N2CCCC(C(=O)N3CCN(c4ccccc4)CC3)C2)cc1 (centres undefined)	x	n	n	n	n	n
CC12CCC(C(=O)NCc3ccc4c(c3)OCO4)(C(=O)C1=O)C2(C)C (centres undefined)	n	n	45µM	n	n	n
Cc1noc(C)c1NC(=O)N(C)C[C@@H]1Oc2ccc(NC(=O)Cc3cn(C)c4ccccc34)cc2CC(=O)N([C@H](C)CO)C[C@@H]1C	n	x	x	x	n	n
CN(CCCC1CCCC1)C(=O)c1cc(COc2c(F)cccc2F)on1	79µM	n	n[0.501 µM]	n	n	n
O=c1[nH]c2cc3c(cc2cc1C(c1nnnn1Cc1ccccc1)N1CCCc2ccccc21)OCO3 (centres undefined)	n	n	n	n	n	n
CCc1ccc(NC(=O)CSC2=C(C#N)C(c3ccc4c(c3)OCO4)CC(=O)N2)cc1 (centres undefined)	x	x	x	x	n	n
C/C(=N\Nc1ccc(Cl)c(C(=O)O)c1)c1ccc2c(c1)OCO2	n	n	4.5µM	u	n	n
COc1ccc(S(=O)(=O)Nc2ccc(NC(C)=O)cc2)cc1Cl	n	n	n	n	n	n
CC(=O)c1c(N2CCOCC2)nc(=O)n(-c2ccccc2)c1C	n	n	45µM	n	n	n
BrC(=C\c1ccccc1)/C=N/N1CCN(Cc2ccccc2)CC1	n	n	44.7µM	u	u	u
CCC(C(=O)NC1CCCCC1)n1nc(C)c2sc3ccccc3c2c1=O (centres undefined)	n	x	n	n	n	n
Cc1ccc(-c2nnc(SCc3ccccc3C#N)o2)cc1	n	x	n	n	n	n
COC(=O)c1ccc(C(=O)N2CCCC(N3CCN(c4ccccc4)CC3)C2)nc1 (centres undefined)	n	n	n	n	n	n
Cn1cnnc1SCC(=O)c1cccc([N+](=O)[O-])c1	n	n	n	n	n	n
O=C(Nc1cccc(S(=O)(=O)NC2=NCCCCC2)c1)c1cc(-c2ccncc2)nc2ccccc12	n	n	n	x	n	n
SMILES	TDP1 inh	Sfp PPTase inh	G9a inh	BAZ2B block	HP1b chromo inh	JMJD2A Tudor
COc1ccc(-n2ncc3c2ncn2nc(COc4ccc(Cl)cc4)nc32)cc1	n	x	n	n	n	n
Cc1cccnc1NC(=O)CSc1ncnc2sc(C)c(C)c12	n	x	50.1µM	u	n	u
O=C(NCCCN1CCN(c2ccccc2)CC1)c1ccc2nc(Cc3ccccc3)oc2c1	n	x	n	u	n	u
O=[N+]([O-])/C=C\c1ccc(N2CCCC2)c(F)c1	n	u	n	n	n	n
COC(=O)c1ccccc1NC(=S)NC(NC(=O)c1ccccc1[N+](=O)[O-])C(Cl)(Cl)Cl (centres undefined)	n	n	3.5µM	n	n	n
COc1ccc(C(=O)CSc2n[nH]c(=O)n2Cc2ccco2)cc1	n	n	x	u	n	n
CCc1ccccc1Nc1nc(N)nc(COC(=O)c2c(C)noc2C)n1	n	x	n	n	n	n
CCn1c(C)c(C(C)=O)c(N2CCN(C(c3ccccc3)c3ccccc3)CC2)nc1=S	n	u	u	u	n	u
O=C(O)CSCc1cnn(-c2ccccc2)c1-n1cccc1	n	n	n	u	n	n
Cc1ccc(S(=O)(=O)CC#CCOC(=O)c2ccc([N+](=O)[O-])cc2)cc1	n	50µM	u	u	x	x
O=[N+]([O-])c1c(Nc2ccc(O)cc2)cc(Cl)c2nonc12	x	50µM	32µM	u	n	u
Cc1c(C)n(CCc2ccccc2)c2ncnc(NCCCN(C)C)c12	x	n	n[2.33 µM]	45µM	u	u
COc1ccc(NC(=S)Nc2ccccc2)c(OC)c1	n	n	16µM	n	n	n
Cc1ccc(S(=O)(=O)NCC(c2ccc(N(C)C)cc2)N2CCCC2)cc1 (centres undefined)	n	x	u	u	u	u
COc1ccc(CNc2nc(Cl)nc3nc[nH]c23)cc1	n	x	x	x	n	n
CC(=O)c1ccc(NS(=O)(=O)c2cnc(N)nc2)cc1	n	x	u	u	n	n
O=C1Cc2c([nH]c3ccc(Br)cc23)-c2ccccc2N1	n	n	40µM	x	n	n
CN(C)CCNC(=O)c1onc(CSc2nc3ccccc3[nH]2)c1C(=O)NCCN(C)C	x	n	x	u	n	n
O=C(COC(=O)c1cc(Cl)ccc1O)NC(=O)NCc1ccccc1	n	x	u	n	n	n
COc1ccc(/C=C/C(=O)c2ccncc2)c2ccccc12	n	u	u	n	n	56µM
CCOC(=O)N1CCc2c(sc(NC(=O)Cc3ccccc3)c2C(=O)c2ccc(OC)cc2)C1	n	n	u	n	n	n
COc1cccc(Nc2nc(C#N)nc(NC3CCCC3)n2)c1	n	x	x	x	x	n
Cc1cccc(-n2ncc3c(NNC(=O)c4ccccc4Cl)ncnc32)c1	n	x	n	n	n	n
COc1cc(C(=S)N2CCC(C(N)=O)CC2)ccc1O	n	20µM	u	n	n	n[11.4 µM]
c1ccc2c(CN3CCSCC3)cccc2c1	x	u	n[0.501 µM]	u	u	20µM
CCOC(=O)/C(C#N)=C\c1cc(OC)c(OC)cc1[N+](=O)[O-]	n	n	n[0.501 µM]	n	u	11.2µM
O=Nc1c(O)[nH]c2ccc(Cl)c(Cl)c12	x	x	x	x	n	n
CCOc1ccccc1NC1=NCC(=O)N1Cc1ccc(F)cc1	n	n	50µM	u	n	n

Screening results (PubChem)
